In PubChem BioAssay (Tox21):
Values joined by “and” are separate entries in the source; they are usually repeats but may differ in a detail not shown here. Identical values can stand only once. Inconclusive results are not listed. A call without a number means that no potency is given here. Active and inactive are the calls of the source. Calls come from the whole dose curve; as a rule, active = well fitted activation curve with a large enough effect in the repeat runs; inconclusive = weak or mixed curves; inactive = flat fitted curve, though single readings scatter.

assay: A CellTox Green Cytotoxicity Assay to monitor cytotoxicity in HEK293 cells - 32 hour (AID 1224881); conditions: CellTox Green fluorescence; series mostly up to 76.8 µM; note: nearly all actives have a fitted effect of over 40% in size
From the text: National Center for Advancing Translational Sciences [NCATS]
NIH Chemical Genomics Center [NCGC]
U.S. Environmental Protection Agency [EPA]
National Institutes of Environmental Health Sciences [NIEHS]
National Toxicology Program [NTP]
Cell-based models are critical for drug discovery. Determining the natural cytotoxic effects resulting from test compounds is an essential research activity. A CellTox Green Cytotoxicity Assay to monitor cytotoxicity in real time of continues cell culture during 40 hours of the compound treatment was used to screen Tox21 10K library compounds in Hek293 cells. CellTox Green Cytotoxicity Assay is a nonlytic, homogeneous, biofluorescent method to measure cytotoxicity in cell culture after experimental manipulation. The assay system uses a proprietary asymmetric cyanine dye that is excluded from viable cells but preferentially stains the dead cell's DNA. […] Viable cells produce no appreciable increases in fluorescence. Therefore, the fluorescence signal produced by the binding interaction with dead cell DNA is proportional to cytotoxicity.
The mixture of Hek293 cell suspension and reagents were dispensed at 600cells/6 ul/well in 1536-well tissue culture treated black solid bottom plates using a Multidrop dispenser. After the assay plates were incubated at a 37 C/5% CO2 incubator for 5 hours, 23 nL of compounds dissolved in DMSO, positive and negative controls was transferred to the assay plate by a pintool work station. The plates were incubated at 37 C for 40 hours. The fluorescence intensity were measured at 0h, 8h, 16h, 24h, 32h and 40h time points using ViewLux plate reader during compound treatment.
Potency is the fitted concentration of half-maximal effect.

SMILES | Potency
CCOP(=S)(OCC)SCn1nnc2ccccc2c1=O | inactive
CCOc1nc(F)cc2nc(S(=O)(=O)Nc3c(Cl)cccc3Cl)nn12 | inactive
CNC(C)Cc1ccccc1OC (stereo not given) | inactive
Nc1nc(N)nc(N)n1 | inactive
Clc1cccc(SC2CCNCC2)n1 | inactive
O=C(CCl)c1ccc(Cl)cc1Cl | 8.49 µM (active)
Oc1ccc(Cl)c(Cl)c1Cl | inactive
O=C(NC(=O)c1c(F)cccc1F)Nc1ccc(OC(F)(F)C(F)OC(F)(F)F)c(Cl)c1 (stereo not given) | inactive
CC(O)(CS(=O)(=O)c1ccc(F)cc1)C(=O)Nc1ccc(C#N)c(C(F)(F)F)c1 (stereo not given) | inactive
N#Cc1cc(I)c(O)c(I)c1 | inactive
c1cc2ccc3cccc4ccc(c1)c2c34 | inactive
Cc1ccccc1C(=O)Nc1cccc(OC(C)C)c1 | inactive
Brc1ccc(Oc2ccccc2)cc1 | 50.2 µM (active) and 21.9 µM (active)
Cc1c(F)c(F)c(COC(=O)C2C(/C=C(\Cl)C(F)(F)F)C2(C)C)c(F)c1F (stereo not given) | inactive
OCCCBr | inactive
CCO[C@H]1O[C@@H]2OC3(C)CC[C@H]4[C@H](C)CC[C@@H]([C@H]1C)[C@@]24OO3 | inactive
CN1[C@@H]2CC[C@H]1CC(OC(=O)c1cc(Cl)cc(Cl)c1)C2 (stereo not given in full) | inactive
CCC(Br)(CC)C(=O)NC(N)=O | inactive
O=C(O)C(F)(F)C(F)(F)C(F)(F)C(F)(F)C(F)(F)C(F)(F)C(F)(F)C(F)(F)C(F)(F)F | inactive
c1ccc(C2CC2)c(OCC2=NCCN2)c1 | inactive

SMILES | Potency
CN(C)c1ccc(N(C)C)cc1 | inactive
COc1c(C(C)(C)C)cc([N+](=O)[O-])c(C)c1[N+](=O)[O-] | inactive
CCCCC(O)(Cn1cncn1)c1ccc(Cl)cc1Cl (stereo not given) | 54.9 µM (active)
Cc1ccc(-c2c(Cl)nc(C#N)n2S(=O)(=O)N(C)C)cc1 | inactive
CCOP(=O)(OCC)O/C(=C/Cl)c1ccc(Cl)cc1Cl | inactive
CCOP(=O)(OCC)Oc1ccc([N+](=O)[O-])cc1 | inactive
CCCCCCCCCC(=O)O[C@H]1CC[C@H]2[C@@H]3CCC4=CC(=O)CC[C@@H]4[C@H]3CC[C@]12C | inactive
COC(=O)C(Br)CBr (stereo not given) | inactive
CC(=O)c1cc2c(cc1C)C(C)(C)C(C)CC2(C)C (stereo not given) | 19.5 µM (active)
Cc1ccc(N)cc1C | inactive
C=CCCl | inactive
N#CCC#N | inactive
CCCCOC(=O)c1ccccc1C(=O)OCc1ccccc1 | inactive
Cc1ccc2ccccc2c1 | inactive
Clc1ccc(C2(Cn3cncn3)CC(Br)CO2)c(Cl)c1 (stereo not given) | inactive
NS(=O)(=O)C(F)(F)C(F)(F)C(F)(F)C(F)(F)C(F)(F)C(F)(F)C(F)(F)C(F)(F)F | inactive
O=NN1CCNCC1 | inactive
O=C(O)CC(Cl)C(=O)O (stereo not given) | inactive
C=CC(=O)OC(C)(C)C | inactive
COP(=S)(Oc1cc(Cl)c(Br)cc1Cl)c1ccccc1 (stereo not given) | inactive
